# Results filed as inconclusive are left out. Active and inactive are the calls of the source. Calls follow the shape of the dose curve; as a rule, active = well fitted activation curve with a large enough effect; inconclusive = small, poorly fitted or top-dose-only effect; inactive = no such curve, though single readings can be large or run the other way.
# Target: Cellular tumor antigen p53 (Homo sapiens) (UniProt P04637)
# Test: Confirmatory qHTS for small molecule compounds that upregulate eGFP-tagged delta133p53alpha (in C-terminal) cells.
# Conditions: delta133p53alpha-eGFP (C-terminal) reporter cells, GFP fluorescence upregulation; series mostly up to 57.5 µM; activation (upregulation): at the top concentration
# Source text: Assay Development and Screening Technology
# National Center for Advancing Translational Sciences (NCATS),
# National Institute of Health (NIH), Rockville, Maryland
# Cellular senescence (CS) is one of the hallmarks of aging and age-related diseases. Senescent cells are characterized by an irreversible growth arrest, an increase in senescence-associated beta-galactosidase (SA-beta-gal) activity and p16INK4a expression, an activation of the DNA damage response pathways, and the emergence of a senescence-associated secretory phenotype (SASP).
# Delta133p53alpha, a human/primate-specific p53 protein isoform, delays or inhibits the induction of CS and SASP in various types of human cells, including progeria-derived fibroblasts, primary normal astrocytes, and CD8+ T lymphocytes. Induction of delta133p53alpha with small molecule compounds may provide therapeutic opportunities for inhibition of senescence/SASP-associated pathologies in progeria syndromes, astrocyte-mediated neuroprotection in neurodegenerative diseases, and possibly prevention and treatment of a wider range of senescence- and aging-associated diseases.
# Here we report the development and validation of a cell-based quantitative high throughput screening (qHTS) assay in 1,536-well format. This qHTS assay uses the NCI-H358 cell line with doxycycline-inducible expression of enhanced green fluorescent protein (eGFP)-tagged delta133p53alpha, which allows efficient and highly quantitative measurement of the protein levels.
# PROTOCOL TABLE (as described by Inglese J, Shamu CE and Guy RK. 2007)
# SEQUENCE No. (e.g., 1, 2, 3, etc.); […] (e.g., Cells, Incubation, Reagent, etc.); VALUE; DESCRIPTION.
# 1; Cells; 4uL; 800 doxycycline treated cells / well in doxycycline-free media, 1536-well black, clear-bottom low base Aurora microplates.
# 2; Compounds; 23 nL; Kalypsis pin tool (Wako) equipped with 1536-well pin heads, 5-azacytidine positive control.
# 3; Incubation; 24 hr; 37C, 5% CO2; 95% relative humidity.
# 4; Aspiration; 1x; BioTek EL406 washer dispenser (Agilent).
# 5; Fixing; 3.5% paraformaldehyde, BioTek EL406 washer dispenser (Agilent).
# 6; Washing; 1x PBS; BioTek EL406 washer dispenser (Agilent).
# 7; Nuclei staining; 1:1000 dilution of Hoechst 33342 (Thermofisher), BioTek EL406 washer dispenser (Agilent).
# 8; Incubation; 20 min; in the dark at room temperature.
# 9; Washing; 2x, 1x PBS (ThermoFisher), BioTek EL406 washer dispenser (Agilent).
# 10; Reagent; 10 uL; 1x PBS per well, sealed with clear adhesive tape.
# 11; Detection; Fluorescence, Acumen eX3 laser scanning cytometer (STP Labtech), GFP filters […].
# NOTES (numbers refer to sequence numbers above).
# 1. NCI-H358 cells expressing eGFP-tagged delta133p53alpha were grown in T75 culture flasks and treated with doxycycline for 24h, at 10 ng/ml for eGFP-D133p53a cells (N-terminal cell) and 100 ng/ml for D133p53a-eGFP cells (C-terminal cells). Cells were trypsinized, counted using a Counted 3 Automated Cell Counter (Thermo Fisher), and diluted to a concentration of 200,000 cells/ml. A Multidrop Combi Reagent Dispenser (ThermoFisher) was used to dispense 800 cells/well in […] of doxycycline-free media, into 1536-well black/clear bottom low base plates (AuroraMicroplates).
# 2. After plating cells, 23 nl of compound library, DMSO vehicle control or positive control (5-azacytidine) were transferred by Pin Tool (Wako). The plate map layout was the same for each plate: (column 1) non-doxycycline treated cells + DMSO vehicle control; (column 2) doxycycline treated cells + DMSO vehicle control baseline; (column 3) doxycycline treated cells + positive control 57.5 uM final concentration 5-azacytidine; (column 4) doxycycline treated cells + serial dilution of 5-azacytidine, 16-point 1:2 titration spanning 1.8 nM to […] final concentration; (columns 5-48) doxycycline treated cells + titration of library compounds.
# 3. Cells were incubated at 37 °C, 5 % CO2, 95% RH with breathable metal lid for 24h.
# 4-10. […]
# Chain of Cellular tumor antigen p53 (Homo sapiens) (P04637 whole entry, looked up): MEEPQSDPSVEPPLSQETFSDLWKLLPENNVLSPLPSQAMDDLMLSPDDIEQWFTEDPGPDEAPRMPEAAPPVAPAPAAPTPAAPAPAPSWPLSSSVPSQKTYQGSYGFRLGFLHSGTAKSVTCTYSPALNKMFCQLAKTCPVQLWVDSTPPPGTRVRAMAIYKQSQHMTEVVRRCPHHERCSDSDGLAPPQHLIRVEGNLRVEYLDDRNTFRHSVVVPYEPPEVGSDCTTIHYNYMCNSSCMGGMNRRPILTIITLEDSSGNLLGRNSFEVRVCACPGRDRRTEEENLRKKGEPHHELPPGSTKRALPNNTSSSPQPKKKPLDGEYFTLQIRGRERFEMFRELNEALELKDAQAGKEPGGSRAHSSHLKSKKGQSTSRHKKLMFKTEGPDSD
Structure (SMILES),activation (upregulation),Potency
CP(=O)(O)C1=CCNCC1,-6.67% (inactive),–
C[C@]12Cc3cn4c(nc3C=C1CCC1C2CC[C@@]2(C)[C@H]1CC[C@@]2(O)C#N)nc1ccccc14 (some centres undefined),–,19.3 µM (active)
CC1(C(=O)O)C2CCC(O2)C1(C)C(=O)O (centres undefined),47.5% (inactive),–
CC[C@@]1(O)C(=O)OCc2c1cc1n(c2=O)Cc2cc3ccccc3nc2-1,–,1.72 µM (active)
N[C@H](CCCCCP(=O)(O)O)C(=O)O,0.294% (inactive),–
CC(=O)[C@H]1CC[C@H]2[C@@H]3CC[C@H]4C[C@](C)(O)CC[C@]4(C)[C@H]3CC[C@]12C,25.2% (inactive),–
c1ccc2c(c1)OCC(C1=NCCN1)O2 (centres undefined),18.9% (inactive),–
Cc1c2ccncc2c(C)c2c1[nH]c1ccccc12,–,3.06 µM (active)
CC1=NN=C(c2ccc(N)cc2)c2cc3c(cc2C1)OCO3,–,34.3 µM (active)
O=C1/C(=C\c2ccccc2)C[C@@]2(O)[C@H]3Cc4ccc(O)c5c4[C@@]2(CCN3CC2CC2)[C@H]1O5,–,15.3 µM (active)
CCn1cnc2c(Nc3cccc(Cl)c3)nc(N[C@@H]3CCCC[C@@H]3N)nc21,–,9.68 µM (active)
c1ccc2c(c1)[I+]c1ccccc1-2,–,19.3 µM (active)
CCS(=O)(=O)Nc1cccc(C(=C2CCCCC2)c2cnc[nH]2)c1,-16.3% (inactive),–
CN1C2CCC1CC(OC(c1ccccc1)c1ccccc1N)C2 (centres undefined),-13.1% (inactive),–

# Reference: PubChem BioAssay AID2060323 (National Center for Advancing Translational Sciences (NCATS), 2025)
